# Assay results as given in PubChem BioAssay AID1963321 (National Center for Advancing Translational Sciences (NCATS), 2024).
# Inconclusive results are not listed. Where a call stands in place of a potency, no number is given. Active and inactive are the calls of the source. The call rests on the fitted dose curve.
# Biological target: cAMP-dependent protein kinase catalytic subunit alpha (Homo sapiens) (UniProt P17612)
# Test: Protein Kinase A (PKA-HiBiT) enzymatic inhibition screen - Functional assay
# Details: luminescence; series mostly up to 57.5 µM
# Summary of the method: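 PKA-N-HiBiT enzyme (10 nM final) with 87.5 uM ATP preincubated 30 min at room temperature with compounds. Kemptide substrate then added for 3 h; residual ATP read by Kinase-Glo Plus luminescence, H-89 as positive control.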
row,Structure (SMILES),Potency
1,Cc1cc(F)ccc1-c1nc(NCCN=C(N)NC#N)nc2c1ccc(=O)n2-c1c(F)cccc1F,inactive
2,S=C(NCc1ccc2c(c1)OCO2)N1CCN(c2ncnc3c2oc2ccccc23)CC1,inactive
3,COc1cc(N2CCN(C)CC2)ccc1Nc1nc(N)c(C(=O)c2c(Cl)cccc2Cl)s1,inactive
4,c1ccc(-c2oc3ncnc(NC[C@@H]4CCCO4)c3c2-c2ccccc2)cc1,inactive
5,Cc1ncc(NC(=O)c2ccc(CN3CCN(C)CC3)c(C(F)(F)F)c2)cc1Nc1nccc(-c2cccnc2)n1,inactive
6,Cc1c(Cl)cccc1S(=O)(=O)Nc1nc(NCCc2ccccc2)nc2c1CN(Cc1ccccc1)CC2,inactive
7,O=C1C(c2c(O)[nH]c3ccccc23)=Nc2ccccc21,inactive
8,Nc1ncc(-c2cnn(CCO)c2)c2scc(-c3ccc(NC(=O)Nc4cccc(F)c4)cc3)c12,inactive
9,Cc1cccc(/C=N/Nc2cc(N3CCOCC3)nc(OCCc3ccccn3)n2)c1,inactive
10,Cn1ncc(NC(=O)c2nc(-c3c(F)cccc3F)sc2N)c1N1CC[C@@H](N)[C@H](F)CC1,inactive
11,Nc1nc(NCCNc2ncc(-n3ccnc3)c(-c3ccc(Cl)cc3Cl)n2)ccc1[N+](=O)[O-],inactive
12,Cc1ccc(NC(=O)c2ccc(CN3CCN(C)CC3)cc2)cc1Nc1nc(-c2cccnc2)cs1,inactive
13,COc1cc2c(cc1OC)-c1[nH]nc(Nc3cccc(F)c3)c1C2,inactive
14,O=S(=O)(/N=C/c1c(O)ccc2ccccc12)c1cccs1,inactive
15,Cc1cn(-c2cc(F)cc(NC(=O)c3ccc(C)c(Nc4nccc(-c5cccnc5)n4)c3)c2)cn1,inactive
16,CN1CCN(c2ccc(Nc3ncc4cc(C#N)c(=O)n(C5CCCC5)c4n3)cc2)CC1,inactive
17,COc1cc2c(Oc3ccc(NC(=O)C4(C(=O)Nc5ccc(F)cc5)CC4)cc3F)ccnc2cc1OCCCN1CCOCC1,inactive
18,N#Cc1cccc(-c2c[nH]c3ncnc(N4CCOCC4)c23)c1,inactive
19,COc1cc2nccc(Oc3ccc(NC(=O)Nc4ccc(F)cc4F)c(F)c3)c2cc1OC,inactive
20,COc1cc2c(N3CCN(C(=O)Nc4ccc(OC(C)C)cc4)CC3)ncnc2cc1OCCCN1CCCCC1,inactive
21,CN1CCN(CCCNc2ncc(Cl)c(-c3cc4c(C(=O)NC5CC5)cccc4s3)n2)CC1,inactive
